Hits are enriched below; roughly 4.7% of the tested compounds scored in any of these assays.
3CLpro inhibitor: SARS-CoV 3CLpro protease inhibitors, primary screen, biochemical, quenched FRET; Replicase polyprotein 1ab (Severe acute respiratory syndrome coronavirus), P0C6X7; recombinant SARS-CoV 3CLpro, quenched FRET peptide cleavage; inhibition, % at 6 µM; 0.14% of 290,000 active; AID 1706, 2009; in the data active = inhibition above about 12%
Mtb FBA inh: Mtb FBA enzyme inhibitors, primary screen, biochemical, fluorescence, strain H37Rv. purified M. tuberculosis FBA, fluorescence read-out. 2.3% of 360,000 active. inhibition, % at 1 µM;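 also: 0% = vehicle and 100% = reference inhibitor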
Target sequence (P9WQA3 whole entry, looked up): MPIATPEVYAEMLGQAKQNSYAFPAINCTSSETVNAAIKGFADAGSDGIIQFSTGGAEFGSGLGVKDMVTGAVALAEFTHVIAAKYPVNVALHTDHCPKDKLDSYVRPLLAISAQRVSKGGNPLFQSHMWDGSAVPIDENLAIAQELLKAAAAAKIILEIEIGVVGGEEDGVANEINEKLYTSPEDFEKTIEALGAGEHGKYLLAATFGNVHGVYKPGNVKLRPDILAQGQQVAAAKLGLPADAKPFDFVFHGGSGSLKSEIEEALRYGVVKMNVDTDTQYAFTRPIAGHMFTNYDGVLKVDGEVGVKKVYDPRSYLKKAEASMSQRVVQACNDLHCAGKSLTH
DUSP3 inh: VHR1 phosphatase inhibitors, primary screen, biochemical, absorbance, uHTS. recombinant VHR phosphatase, pNPP absorbance. inhibition, % at 13.3 µM. 0.52% of 290,000 active; in the data active = inhibition above about 50%
Target sequence (P51452 whole entry, looked up): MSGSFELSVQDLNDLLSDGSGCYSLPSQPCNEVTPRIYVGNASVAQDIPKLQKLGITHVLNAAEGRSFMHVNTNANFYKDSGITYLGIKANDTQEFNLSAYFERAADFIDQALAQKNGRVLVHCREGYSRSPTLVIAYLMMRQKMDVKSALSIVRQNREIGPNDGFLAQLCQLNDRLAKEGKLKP
CCHFV vOTU inh: CCHFV vOTU protease inhibitors, primary screen, biochemical, Pep-AMC substrate, fluorescence. Crimean-Congo hemorrhagic fever virus L polyprotein viral ovarian tumor (vOTU) protease …. inhibition, % at 11.5 µM. 0.55% of 370,000 active. AID 651958, 2012; in the data active = inhibition above about 30%; also: 0% = vehicle wells with enzyme and 100% = no enzyme wells
RecA intein inh: Mtb RecA intein splicing inhibitors, primary screen, biochemical, fluorescence, HTS. cell-free RecA intein splicing. inhibition, % (test concentration not listed). 0.75% of 290,000 active. Protein RecA (Mycobacterium tuberculosis (strain ATCC 25618 / H37Rv)), P9WHJ3; in the data active = inhibition above about 30%;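 also: 0% = vehicle wells and 100% = reference inhibitor control wells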
GDH-TPI counter-1: GDH-TPI coupling enzyme inhibitors, primary screen, artefact control for M. tuberculosis FBA inhibitor project, biochemical, absorbance, full deck; 1.2% of 360,000 active; GDH-TPI coupled enzyme counterscreen, NADH absorbance; inhibition, % at 4.8 µM; in the data active = inhibition above about 30%;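 also: 0% = DMSO wells and 100% = wells lacking the enzyme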
Mtb FBA inh conf: M. tuberculosis aldolase blockers, biochemical, fluorescence, strain H37Rv, confirmation | 78% of 5,600 active | shares compounds with Mtb FBA inh | AID 651616, 2012 | purified M. tuberculosis FBA, fluorescence read-out | inhibition, % at 1 µM;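 also: 0% = vehicle wells and 100% = reference inhibitor wells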
GDH-TPI counter-2: GDH-TPI coupling enzyme inhibitors, artefact control for M. tuberculosis FBA inhibitor project, biochemical, fluorescence, high throughput. 81% of 5,600 active. GDH-TPI coupled enzyme counterscreen. AID 652141, 2013. shares compounds with Mtb FBA inh. inhibition, % at 1 µM; in the data active = inhibition above about 10%
Starred values were filed as active, the others as inactive. Rule as the data show it, unless noted: active = inhibition above about 27%; inactive = the rest.

Screening Cc1ccc2nc(-c3ccc4c(c3)NC(=O)CO4)cn2c1 returned 3CLpro inhibitor -1, Mtb FBA inh 14, DUSP3 inh 1, CCHFV vOTU inh -7, RecA intein inh 1 and GDH-TPI counter-1 15.
`CC1CCc2nc(/C(C#N)=C/c3ccncc3)sc2C1` (configuration not stated) gave 3CLpro inhibitor 0, Mtb FBA inh 28*, DUSP3 inh 48, CCHFV vOTU inh -10, RecA intein inh -280, GDH-TPI counter-1 9, Mtb FBA inh conf 9 and GDH-TPI counter-2 -4.
`Cc1cccn2c(=O)c3cc(C(=O)NC4CCCC4)c(=N)n(CCc4ccccc4)c3nc12` gave 3CLpro inhibitor 1, Mtb FBA inh 63*, DUSP3 inh 2, CCHFV vOTU inh -27, RecA intein inh 1, GDH-TPI counter-1 5, Mtb FBA inh conf 119* and GDH-TPI counter-2 78*.
CCOC(=O)c1oc2nc3c(cc2c1N)COC(C)(C)C3 was read as 3CLpro inhibitor -3, Mtb FBA inh 45*, DUSP3 inh -13, CCHFV vOTU inh -41, RecA intein inh -2, GDH-TPI counter-1 12, Mtb FBA inh conf 12 and GDH-TPI counter-2 17*.
Cc1c(O)ccc2c(CN(C)Cc3ccccc3)cc(=O)oc12 was read as 3CLpro inhibitor 1, Mtb FBA inh 47*, DUSP3 inh 13, CCHFV vOTU inh -39, RecA intein inh -3, GDH-TPI counter-1 16, Mtb FBA inh conf 56* and GDH-TPI counter-2 51*.
Screening CCOc1cccc(N)c1 returned Mtb FBA inh 0 and GDH-TPI counter-1 -1.
O=c1cc(-c2ccco2)oc2c1ccc1ccccc12 was read as 3CLpro inhibitor 0, Mtb FBA inh 49*, DUSP3 inh -14, CCHFV vOTU inh -22, RecA intein inh -1, GDH-TPI counter-1 21, Mtb FBA inh conf active and GDH-TPI counter-2 active.
`Cc1cc(F)ccc1C(O)c1ncc(-c2cccc3ccccc23)[nH]1` (configuration not stated) gave Mtb FBA inh 31*, CCHFV vOTU inh -8, GDH-TPI counter-1 13, Mtb FBA inh conf -3 and GDH-TPI counter-2 -5.
COc1cccc(OC)c1-c1nnc(-c2cn(C)c3ccccc23)o1 was read as 3CLpro inhibitor 1, Mtb FBA inh 80*, DUSP3 inh 4, CCHFV vOTU inh -9, RecA intein inh -2, GDH-TPI counter-1 -4, Mtb FBA inh conf active and GDH-TPI counter-2 178*.
`COc1cccc(CNC(=O)C2CCC(CNc3c(N4CCC(C)CC4)c(=O)c3=O)CC2)c1` (configuration not stated) gave 3CLpro inhibitor 1, Mtb FBA inh -1, DUSP3 inh 18, CCHFV vOTU inh 20, RecA intein inh 0 and GDH-TPI counter-1 1.
Screening COC(=O)C1=C(C)NC2=C(C(=O)CCC2)C1c1cccc(C)n1 (configuration not stated) returned 3CLpro inhibitor -5, Mtb FBA inh 28*, DUSP3 inh 8, CCHFV vOTU inh -53, GDH-TPI counter-1 4, Mtb FBA inh conf 147* and GDH-TPI counter-2 121*.
Screening C[C@@H]1CN([C@@H](C)CO)C(=O)CCCn2nncc2CO[C@H]1CN(C)C(=O)c1ccc(N2CCN(C)CC2)cc1 returned Mtb FBA inh 0, CCHFV vOTU inh 2 and GDH-TPI counter-1 14.
Screening COc1ccc(-n2nc3ccc(NS(C)(=O)=O)cc3n2)cc1Cl returned 3CLpro inhibitor 5, Mtb FBA inh 92*, DUSP3 inh 15, CCHFV vOTU inh -23, GDH-TPI counter-1 11, Mtb FBA inh conf 36* and GDH-TPI counter-2 22*.
Screening COc1ccc(OC)c(/C=N/NC(=O)CC(=O)NCc2ccccc2)c1 returned 3CLpro inhibitor 0, Mtb FBA inh 29*, DUSP3 inh 16, CCHFV vOTU inh -46, RecA intein inh -2, GDH-TPI counter-1 -3, Mtb FBA inh conf 111* and GDH-TPI counter-2 103*.
For CC(C)CN(CC(C)C)c1nn[nH]n1 the results were Mtb FBA inh -3, CCHFV vOTU inh -3 and GDH-TPI counter-1 0.
For Cc1cc(/C=C2/C(=N)N3C(=NC2=O)SN=C3S(C)(=O)=O)c(C)n1-c1ccc(F)cc1 the results were 3CLpro inhibitor -1, Mtb FBA inh 6, DUSP3 inh 12, CCHFV vOTU inh 5, RecA intein inh -12 and GDH-TPI counter-1 6.
For O=C(CSc1nc2ccccc2c(=O)n1CC1CCCO1)Nc1ccc(F)cc1 (configuration not stated) the results were 3CLpro inhibitor 2, Mtb FBA inh 0, DUSP3 inh 25, CCHFV vOTU inh 6, RecA intein inh 1 and GDH-TPI counter-1 5.
`COc1ccc(-c2nc3ccccc3nc2-c2ccc(OC)c(OC)c2)cc1OC` gave 3CLpro inhibitor -4, Mtb FBA inh -4, DUSP3 inh -4, CCHFV vOTU inh 0, RecA intein inh 0 and GDH-TPI counter-1 -8.
Cc1c(C(=O)O)sc2[nH]c(=O)n(Cc3ccccc3)c(=O)c12 was read as 3CLpro inhibitor 4, Mtb FBA inh 3, DUSP3 inh 36, CCHFV vOTU inh -6, RecA intein inh 0 and GDH-TPI counter-1 5.
Screening CCOc1ccc(-n2cnnn2)cc1S(=O)(=O)Nc1c(C)cccc1C returned 3CLpro inhibitor -2, Mtb FBA inh 0, DUSP3 inh -4, CCHFV vOTU inh -4, RecA intein inh 3 and GDH-TPI counter-1 2.
Screening CC(=O)c1ccc(S(=O)(=O)Nc2cccc(-n3cnnn3)c2)cc1 returned 3CLpro inhibitor 1, Mtb FBA inh 3, DUSP3 inh 13, CCHFV vOTU inh 1, RecA intein inh 0 and GDH-TPI counter-1 -3.
CCOC(=O)c1[nH]c2cc(OC)c(OC)cc2c1NC(=O)C(C)N1CCN(Cc2ccccc2)CC1 (configuration not stated) was read as 3CLpro inhibitor 0, Mtb FBA inh 47*, DUSP3 inh -23, CCHFV vOTU inh -15, RecA intein inh -1, GDH-TPI counter-1 14, Mtb FBA inh conf active and GDH-TPI counter-2 active.
C#CCSc1nc(-c2cccs2)ccc1C#N was read as 3CLpro inhibitor 4, Mtb FBA inh 36*, DUSP3 inh 5, CCHFV vOTU inh -1, RecA intein inh 3, GDH-TPI counter-1 26, Mtb FBA inh conf 51* and GDH-TPI counter-2 46*.
COc1ccc2[nH]c(C(=O)O)c(CCNC(=O)/C=C/c3ccc(O)c(OC)c3)c2c1 was read as 3CLpro inhibitor 0, Mtb FBA inh 10, DUSP3 inh -2, CCHFV vOTU inh 12, RecA intein inh 1 and GDH-TPI counter-1 16.

From PubChem BioAssay
